Data on 29 sequences can be found in the OligoGym collection.
Also: reference of the scale not given here.

In the first assay the target is ETS1. The assay can be described thus: pooled miR-30 sensor sort-seq; sequence = guide strand. Particulars: shRNA.
Turning to TTGATATGGTTTCACATCCTCT, the sensor-assay potency score (higher = more potent) is -1.06.

With TTCTTGTTTGATAGCAAAGTAG, the sensor-assay potency score (higher = more potent) was -1.22.

Turning to TTCTTTAGTGAAACCACTGAAA, the sensor-assay potency score (higher = more potent) is -0.218.

Sequence TATGCTTTCAAAAGAGTCCTGG gave a sensor-assay potency score (higher = more potent) of 0.343.

On to TAGCAAAGTAGTCATTCTGCAA, for which the sensor-assay potency score (higher = more potent) was -0.233.

As to TTTCACATCCTCTTTCTGCAGG, the sensor-assay potency score (higher = more potent) was -0.259.

The next assay deals with EYA3. The description is as above. Particulars: shRNA.
Consider TTTCTTCCATTGTTAAACCTGA, for which the sensor-assay potency score (higher = more potent) was -0.4.

The sequence TTGACTTATAGTTTGCTCTCCT returned a sensor-assay potency score (higher = more potent) of 0.627.

On to TAGTCCATATAGGAGAACCTTG, for which the sensor-assay potency score (higher = more potent) was -1.31.

With TTAGTCTGACCTGTGACTCCAA, the sensor-assay potency score (higher = more potent) is -0.459.

With TTGCTCTCCTGATTCCTGCATC, the sensor-assay potency score (higher = more potent) was -0.293.

Turning to TTAATCTCTGCAGTGCTTCCTT, the sensor-assay potency score (higher = more potent) was 0.585.

On to TAGATTTCTCTCACTTTCCGGT, for which the sensor-assay potency score (higher = more potent) worked out at 0.197.

As to TAGTGTCTGGTATTGAGTCTGT, the sensor-assay potency score (higher = more potent) is -0.308.

For the sequence TTGCTAGTCATGTTTTTCCTGG, the sensor-assay potency score (higher = more potent) was -0.514.

For the sequence TTTAATGCAGTTCCTAACCAGG, the sensor-assay potency score (higher = more potent) is -1.16.

On to TTTTCCTGGACTGATCATCAGT, for which the sensor-assay potency score (higher = more potent) was -0.683.

Turning to TAATCCTGGTTTGAGATGCTGG, the sensor-assay potency score (higher = more potent) is -0.375.

On to TTTGGTAGCACTATAGATGTTC, for which the sensor-assay potency score (higher = more potent) is 0.549.

On to TTCTAATTCACTGTCTTGGGAA, for which the sensor-assay potency score (higher = more potent) was -0.169.

With TAGTTTGCTCTCCTGATTCCTG, the sensor-assay potency score (higher = more potent) was -0.14.

As to TTGAGTCTGCTGTAGTGTCTGG, the sensor-assay potency score (higher = more potent) was -0.331.

Regarding TTCTGCTCTTAATCTCTGCAGT, the sensor-assay potency score (higher = more potent) was -0.462.

Turning to TTGTGAGGTATAATCATTGGAT, the sensor-assay potency score (higher = more potent) is -0.583.

ATCACTGTTAGTCTGACCTGTG: the sensor-assay potency score (higher = more potent) was 0.133.

As for TAGTCTGACCTGTGACTCCAAA, the sensor-assay potency score (higher = more potent) was -0.964.

For TCTGGTATTGAGTCTGTCCAGG, the sensor-assay potency score (higher = more potent) is -0.468.

For the sequence TATAATCATTGGATGAGCGAGG, the sensor-assay potency score (higher = more potent) was -0.793.

With TTTACTTGGTGTAGTCTGGGAC, the sensor-assay potency score (higher = more potent) is -0.478.
